Data published in the supplement of paper PMC6992640.
± gives the standard deviation of the averaged measurements.

Key:
Test in all cases: cell viability (% of vehicle); higher = less cytotoxic
Settings in all cases: 10 µM; 72 h
[1] = test system: HCI01 (cells of a triple-negative basal-like breast cancer xenograft)
[2] = test system: HCI03 (cells of an ER-positive luminal breast cancer xenograft)
[3] = test system: HCI09 (cells of a triple-negative luminal androgen receptor type breast cancer xenograft)
[4] = test system: HCI11 (cells of an ER-positive luminal breast cancer xenograft)
[5] = test system: HCI13 (cells of an ER-positive luminal breast cancer xenograft)
[6] = test system: UCD52 (cells of a triple-negative basal-like breast cancer xenograft)
[7] = test system: WHIM2 (cells of a triple-negative basal-like breast cancer xenograft)
[8] = test system: HCI16 (cells of a triple-negative basal-like breast cancer xenograft)
[9] = test system: WHIM30 (cells of a triple-negative basal-like breast cancer xenograft)
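Note: PDX cells carrying CMV promoter-driven luciferase, viability read as total photon flux per second by IVIS imaging following D-luciferin, vehicle control 0.1% DMSO.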

SMILES	cell viability [1]	cell viability [2]	cell viability [3]	cell viability [4]	cell viability [5]	cell viability [6]	cell viability [7]	cell viability [8]	cell viability [9]
CNCc1ccc(-c2[nH]c3cc(F)cc4c3c2CCNC4=O)cc1.O=P(O)(O)O	161.1 ± 0.84	104	76 ± 12	85.9	145 ± 9.1	126 ± 39	173 ± 26		
Cc1cc(C2CCCCC2)n(O)c(=O)c1.NCCO [Ciclopirox ethanolamine]	113 ± 52	60.3	31.7 ± 9.4	69.4	59.3 ± 3.2	63.4 ± 8.2		123	86.4 ± 7
CCCCc1ncc(C=C(Cc2cccs2)C(=O)O)n1Cc1ccc(C(=O)O)cc1.CS(=O)(=O)O [Eprosartan Mesylate]	156 ± 27	129	106 ± 17	120	108 ± 12	124 ± 9.7	123 ± 9.3	134	198 ± 22
Cc1c(C(=O)Nc2ccc(N3CC(C)OC(C)C3)nc2)cccc1-c1ccc(OC(F)(F)F)cc1 (stereo not drawn) [LDE225 (NVP-LDE225,Erismodegib)]	98.3 ± 17	119	66.8 ± 2.4	80.7	69.7 ± 4.5	80.8 ± 1.8	97.5 ± 14	94.8	86.1 ± 7.6
Cc1cc(NS(=O)(=O)c2ccc(N)cc2)no1 [Sulfamethoxazole]	115 ± 29	127	107 ± 30	95.4	120 ± 1.2	99.6 ± 4.2	117.5 ± 0.64	154	196 ± 4
CC1(c2nc3c(C(N)=O)cccc3[nH]2)CCCN1 (stereo not drawn) [ABT-888 (Veliparib)]	109 ± 7.5	120	108 ± 5.2	100	86.9 ± 14	94.2 ± 2	101 ± 14	91.1	121 ± 4.2
CCOc1ccc(NC(C)=O)cc1 [Phenacetin]	139 ± 6	136	96.9 ± 17	96.7	102 ± 3.9	82 ± 12	98.7 ± 10	122	94.4 ± 11
Nc1nc(Cl)nc2c1ncn2C1OC(CO)C(O)C1F (stereo not drawn) [Clofarabine]	162.3 ± 0.47	175	141 ± 70	126	180 ± 11	143 ± 24		92.9	128.5 ± 0.14
CCn1cc(C(=O)O)c(=O)c2cc(F)c(N3CCNCC3)cc21 [Norfloxacin]	104 ± 11	143	116 ± 27	101	163 ± 52	130 ± 8.1	80.5 ± 17	166	160 ± 12
COC(=O)Nc1nc2cc(C(=O)c3ccccc3)ccc2[nH]1 [Mebendazole]	134 ± 45	110	119 ± 45	68.6	88.9 ± 15	103.3 ± 0.22	92.6 ± 18	177	110.3 ± 0.28
NC(=O)N1CCC(CC(=O)N2CCC(C3c4ncc(Br)cc4CCc4cc(Cl)cc(Br)c43)CC2)CC1 (stereo not drawn) [Lonafarnib]	72.5 ± 68	121	12.8 ± 2.5	163	43.2 ± 17		126 ± 12	170	115 ± 7.2
CC(CCC(=O)O)C1CCC2C3C(O)CC4CC(O)CCC4(C)C3CCC12C (stereo not drawn) [Chenodeoxycholic Acid]	114 ± 38	104	66 ± 10	103	41.5 ± 4.3	97.13 ± 0.54	115 ± 23	102	146 ± 3.2
